Screens (PubChem BioAssay)
Most compounds without a hit are left out; they make up all but 7.5% or so of the library.
FMDV antiviral: antivirals against foot and mouth disease virus. FMDV antiviral cell-based qHTS. Potency, µM (series often up to 57.9 µM), without a hit: at the highest dose activity change, negative = inhibition, actives largely listed as inhibitors. actives 1.2% (n = 410,000). AID 1159524; calls by dose curve; tested in HEK293T cells; note: read-out not given here; potency is the fitted concentration of half-maximal effect; nearly all actives have a fitted effect of over 45% in size
HCMV inh: blocks human cytomegalovirus replication; HFF cells, HCMV-luciferase reporter, 72 h; stronger effect = lower value; actives 4.5% (n = 410,000); AID 1259415; activity change, negative = inhibition, % at 57.5 µM; in the data active = activity change below about -60%; inconclusive = no clear call, values can overlap the other calls; inactive = above about -39%
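Human foreskin fibroblasts infected with luciferase-reporter HCMV at MOI 1 PFU/cell, compounds at two doses. Luciferase measured 72 h post infection; normalized to buffer-only basal and Salinomycin (10uM) controls.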
Giardia FBPA inh: inhibitors of Giardia lamblia fructose-1,6-bisphosphate aldolase; A8B2U2; purified Giardia FBPA; Potency, µM (highest dose often 59.6 µM), for inactives: at the highest dose activity, negative = inhibition, hits mostly inhibitors; actives 0.71% (n = 290,000); AID 2451; note: potency is the fitted concentration of half-maximal effect; nearly all actives have a fitted effect of over 55% in size
Target sequence (A8B2U2 whole entry, looked up): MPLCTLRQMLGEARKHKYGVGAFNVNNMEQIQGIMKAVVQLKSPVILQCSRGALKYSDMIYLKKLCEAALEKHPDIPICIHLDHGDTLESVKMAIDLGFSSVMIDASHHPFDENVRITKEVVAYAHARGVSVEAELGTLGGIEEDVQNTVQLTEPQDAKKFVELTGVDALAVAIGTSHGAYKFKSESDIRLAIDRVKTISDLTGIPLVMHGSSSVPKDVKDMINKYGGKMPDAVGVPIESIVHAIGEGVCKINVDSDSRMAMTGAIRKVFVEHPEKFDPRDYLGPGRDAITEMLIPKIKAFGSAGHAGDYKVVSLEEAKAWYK
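40 nM FBPA preincubated 10 min at RT with compound (up to 57.5 uM final), then substrate plus GAPDH/TPI/NAD/arsenate coupling and diaphorase/resazurin added. Fluorescence read after 20 min at RT, 525/598 nm.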
Vaccinia mCherry: inhibitors of vaccinia virus infection (mCherry reporter signal) | Vaccinia virus mCherry reporter infection, fluorescence | Potency, µM (highest dose often 36.5 µM), for inactives: at the highest dose activity change, negative = inhibition, usual class: inhibitors | actives 0.63% (n = 310,000); calls by dose curve; tested in A549 cells; note: potency is the fitted concentration of half-maximal effect; nearly all actives have a fitted effect of over 35% in size
VACV Venus inh: vaccinia inhibition (Venus reporter). actives 0.46% (n = 330,000). Potency, µM (doses to about 36.5 µM), without a hit: at the top dose activity change, negative = inhibition, most hits filed as inhibitors. Vaccinia virus Venus reporter expression, fluorescence; calls by dose curve; tested in A549 cells; note: potency is the fitted concentration of half-maximal effect; nearly all actives have a fitted effect of over 30% in size
HCV inhibitor: inhibitors of hepatitis C virus infection; Huh7.5.1 HCVcc-Cre infection, luciferase reporter, 44 h; Potency, µM (highest dose often 41.8 µM), without a hit: at the top dose activity change, negative = inhibition, hits mostly inhibitors; actives 3.4% (n = 340,000); note: potency is the fitted concentration of half-maximal effect
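Antiviral activity was scored by luciferase reporter output from cells infected with HCVcc-Cre (~0.5 moi) in presence of compound, 44 h infection period, cells seeded 1,000/well 4 h prior.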
The depositor's hits bear a star; i = inactive; ? = inconclusive; . = not tested or not shown; ! = not confirmed by another sample; [ ] = another dose, or the depositor's remark. Unless noted, calls come from the whole dose curve; as a rule, active = well fitted curve in the direction sought with a large enough effect; inconclusive = small, poorly fitted or top-dose-only effect, or another doubt; inactive = no such curve, though single readings can be large; an effect the other way counts as inactive or inconclusive. % is set by controls: 0 for no effect and ±100 for the full control effect.

SMILES	FMDV antiviral	HCMV inh	Giardia FBPA inh	Vaccinia mCherry	VACV Venus inh	HCV inhibitor
COc1cccc(N2CCN(C(=O)C3CCCN(S(=O)(=O)c4ccc5c(c4)oc(=O)n5C)C3)CC2)c1 (centres undefined)	?	-79*!	-12%	-20%	-20%	13µM*
O=C(c1ccc(Br)cc1)c1cc(-c2ccccn2)c(N2CCOCC2)s1	?	55	-2%	.	.	?
CCCSc1ccccc1C(=O)N1CCN(C(=O)c2ccco2)CC1	-9%	-101*	.	-12%	-11%	3%
COc1cccc(NC(=O)c2ccc(-c3nc(COc4ccccc4)c(C)o3)cc2)c1	?	-66*	.	-21%	-22%	.
CC1(C)CCC2=C(O1)c1ccccc1C(=O)C2=O	?	.	1.6µM*	?	?	.
O=C(/C=C/c1cccs1)c1cc(F)ccc1OC(=O)N1CCOCC1	22µM*	-16	.	i	-8%	?
CCc1ccc(OC(=O)Cc2ccc(OC)c(S(=O)(=O)N3CCOCC3)c2)cc1	-4%	-98*	.	.	.	10%
Cc1cc(N/N=C/c2ccc(O)cc2O)nc(-c2ccccc2O)n1	0%	.	11%	2.8µM*	6.3µM*	?
CCN1CCN(CCC(=O)Nc2cccc(C)c2)CC1	4%	30	?	-2%	1%	6%
COc1cccc(CN2C(=O)NC(C)(C3CCN(Cc4cnn(C)c4C)CC3)C2=O)c1OC (centres undefined)	?	.	.	i	-10%	.
CC(CN1CCN(CC(C)C(=O)c2ccccc2)CC1)C(=O)c1ccccc1 (centres undefined)	-6%	-3	.	-13%	-14%	-11%
CC(=O)c1ccc(N2CCN(C(=O)Nc3cccc(F)c3)CC2)cc1	0%	-27	1%	-11%	-17%	?
NC[C@H]1O[C@@H](n2ccc(N)nc2=O)[C@H](O)[C@@H]1O	-13%	-87*	.	35%	-9%	.
CCc1ccccc1NC(=O)CCC(=O)N1CC(C)Oc2ccc(C)cc21 (centres undefined)	-15%	-2	.	-8%	-11%	.
Cc1cc(C)nc(SCC(=O)NC2=NN=C(c3ccc(Br)cc3)CS2)n1	?	-92*	-5%	.	.	?
CCC(=O)N1CCc2cc(Br)cc(S(=O)(=O)NCCN3CCCCC3CC)c21 (centres undefined)	39%	22	6%	.	.	2.5µM*
CCCCOc1ccc(C(=O)NCC(=O)NC2CC2)cc1	5%	-16	.	i	-14%	13%
O=C(CN1C(=O)S/C(=C\c2ccccc2F)C1=O)NC1CCS(=O)(=O)C1 (centres undefined)	-13%	-62*	.	-18%	-15%	19%
COc1ccc(NS(=O)(=O)c2cc(NC(=O)C3CC3)ccc2N2CCCCC2)cc1	42%	-101*	0%	-6%	-21%	11µM*
O=C(O)CCCCCCCCCCP(=O)(c1ccccc1)c1ccccc1	10%	13	15%	4%	-6%	7%
Cc1ccnc(NC(c2ccccc2)c2ccc3cccnc3c2O)c1 (centres undefined)	-13%	-78*	.	?	?	13µM*
COc1ccc(OCC(=O)N/N=C/c2cccn2-c2cccc(C(=O)O)c2)cc1	-4%	-12	.	-4%	-5%	10%
O=Nc1c(O)[nH]c2c(Cl)c(Cl)ccc12	.	.	5%	.	.	.
Fc1c(F)c(F)c(/C=N/NC(=S)Nc2cccnc2)c(F)c1F	?	-81*	2%	-2%	-24%	?
Cc1cc(C)c2nc(NC(=O)c3ccc(S(=O)(=O)N4CCC(C)CC4)cc3)sc2c1	-9%	-3	.	-3%	-6%	.
SMILES	FMDV antiviral	HCMV inh	Giardia FBPA inh	Vaccinia mCherry	VACV Venus inh	HCV inhibitor
CCCCC(=O)NC(c1cccs1)c1cc(Cl)c2cccnc2c1O (centres undefined)	-16%	-100*	2%	?	?	2.2µM*
CCOC(=O)c1ccc(N2C(=O)c3n[nH]c(-c4cccs4)c3C2c2ccc(C)cc2)cc1 (centres undefined)	-20%	3	.	-12%	-9%	.
COC(=O)[C@]12C[C@H](CC(=O)NCC3CCCCC3)C(=O)N(Cc3ccccc3)C1=C[C@H](C(C)(C)C)O[C@@H]2C	.	-33	.	.	.	.
O=[N+]([O-])c1cccc(-n2nncc2-c2ccccc2)c1	-14%	5	15%	-21%	-15%	6%
O=[N+]([O-])c1ccc(N=Nc2ccc(O)c3ccccc23)cc1	-25%	.	.	?	-25%	10µM*
Fc1ccccc1Sc1ccccc1CNC1=NCCN1	-17%	-61*	30%	-25%	-25%	?
CCC(=O)Nc1cc(SCCO)cc([N+](=O)[O-])c1	9%	40	-1%	-10%	-6%	.
O=C(O)c1ccc2c(c1)C(=O)N(c1ccc(Nc3ccccc3)cc1)C2=O	-18%	-30	1%	.	.	14%
C/C(=C\C(=O)c1ccccc1)Nc1ccc2c(c1)OCO2	-10%	37	-25%	-21%	-1%	3.2µM*
COc1ccc(NC(=O)c2c(C)oc3ccc(O)c(CN4CCC(C)CC4)c23)cc1	-12%	?	.	-18%	-9%	.
COc1ccc(CNCCc2ccc(Cl)cc2)cc1OCc1ccccc1	-21%	.	?	-28%	-12%	?
CN1CCN(C(c2ccc(Cl)cc2)c2cc(Cl)c3cccnc3c2O)CC1 (centres undefined)	-3%	264	-6%	-27%	-25%	?
O=C(O)c1ccccc1-c1c2cc(Br)c(=O)cc-2oc2[c]([Hg])c(O)c(Br)cc12	?	.	22µM*	i	.	.
CCOC(=O)c1sc2nc(C)nc(Nc3ccc(OC)cc3)c2c1C	-5%	-67*	4%	-14%	-11%	-25%
O=C(c1ccccc1C(=O)N1CCN(c2ccc(F)cc2)CC1)N1CCN(c2ccc(F)cc2)CC1	22µM*	-24	-3%	-23%	-24%	-4%
COc1cc(C(CCN2CCOCC2)c2c(OC)cc(OC)c3c(C)cc(=O)oc23)cc(OC)c1OC (centres undefined)	96%	53	-2%	-6%	-13%	-1%
CC(=O)N1N=C(c2ccco2)CC1c1cccs1 (centres undefined)	.	24	-5%	i	-15%	5%
Cc1ccc(C)c(NC(=O)CSc2nc(C)cs2)c1	-3%	-5	.	.	.	13%
COc1ccc(NC(=O)CCC(=O)c2cccs2)cc1S(=O)(=O)Nc1ccc(Cl)cc1	9%	68	-4%	10%	10%	-21%
Cc1nn(Cc2ccccc2)c(C)c1C(=O)OCC(=O)c1cc(C)n(CC(F)(F)F)c1C	0%	-11	-3%	?	?	8.9µM*
O=C(O)c1cccc(NC(=S)NC(=O)c2ccc3ccccc3c2)c1	14µM*	39	-20%	-25%	-19%	14%
